Screens (PubChem)
Rab9 prom act: Rab9 promoter activation; Huh7 Rab9 promoter-luciferase reporter, luminescence, 24 h; actives 2.8% (n = 320,000); Potency, µM (highest dose often 9.22 µM), for inactives: top-dose activation, negative = inhibition, usual class: activators; further: % of control where 0% means no effect; nearly all actives have a fitted effect of over 60% in size
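Cells were plated at 1500 per well in reduced-serum medium with 10% FBS and left 2 h. Compound in DMSO was then added for 24 h at 37 °C. Reporter signal was read by luminescence after 10 min with luciferase detection reagent.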
FLuc counter: firefly luciferase modulation, counter-screen for miR-21 project; P08659; Potency, µM (highest dose often 57.5 µM), for the others: top-dose activity change, negative = inhibition, most hits filed as inhibitors; actives 6.9% (n = 360,000); purified FLuc, Km substrates, luminescence inhibition;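 further: plate controls were vehicle for no effect and reference inhibitor for full effect; nearly all actives have a fitted effect of over 55% in size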
Target sequence (P08659 whole entry, looked up): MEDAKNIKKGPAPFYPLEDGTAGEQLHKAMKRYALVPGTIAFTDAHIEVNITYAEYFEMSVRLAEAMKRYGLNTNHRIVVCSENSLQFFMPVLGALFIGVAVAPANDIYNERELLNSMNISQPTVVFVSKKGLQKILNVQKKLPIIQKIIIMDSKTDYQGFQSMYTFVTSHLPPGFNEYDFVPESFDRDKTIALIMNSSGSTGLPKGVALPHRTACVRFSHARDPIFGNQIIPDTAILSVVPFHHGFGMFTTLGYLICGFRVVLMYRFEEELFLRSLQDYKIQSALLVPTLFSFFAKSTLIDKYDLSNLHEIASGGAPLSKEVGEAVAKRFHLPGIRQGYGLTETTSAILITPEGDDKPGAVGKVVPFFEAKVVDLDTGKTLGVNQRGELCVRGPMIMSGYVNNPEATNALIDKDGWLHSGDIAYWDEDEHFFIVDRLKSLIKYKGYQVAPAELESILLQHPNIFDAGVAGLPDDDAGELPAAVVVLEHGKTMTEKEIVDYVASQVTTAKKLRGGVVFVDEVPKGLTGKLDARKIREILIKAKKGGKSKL
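Purified P. pyralis luciferase (10nM final) with 10uM D-luciferin and 10uM ATP (Km levels) in 50mM Tris acetate pH 7.5, 10mM Mg acetate, 0.01% Tween-20, 0.05% BSA; qHTS 6-point titration, ~60 µM downward; luminescence read.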
SMN2 splice up: increases expression of the SMN2 splice variant; HEK293 SMN2-luciferase splicing reporter, luminescence, 30-36 h; Potency, µM (doses to about 46.1 µM), inactives show at the top dose activity change, positive = activation, most hits filed as activators; actives 2.8% (n = 210,000); AID 1458; further: % of control where 0% means no effect; nearly all actives have a fitted effect of over 55% in size
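qHTS luciferase splicing reporter: luminescence rises when SMN2 exon 7 is included in transfected HEK293 cells. Compound exposure lasted 30-36 h at 37C, with 4.5 mM final sodium butyrate as control, followed by a ONE-Glo read.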
KinaseGlo FLuc: blocks Kinase-Glo luciferase, a counter-screen artifact | Q27757 | Kinase-Glo luciferase, ATP luminescence, 8 min | Potency, µM (top dose mostly 38.3 µM), inactives show at the top dose activity change, negative = inhibition, most hits filed as inhibitors | actives 0.28% (n = 200,000); further: on the % scale 0 is the no-effect control and ±100 the full control effect; nearly all actives have a fitted effect of over 60% in size
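Recombinant Kinase-Glo luciferase, 10 uM ATP (linear range), luciferin; imidazole pH 7.2 / KCl / MgCl2 / Tween / BSA buffer; 8 min RT; luminescence.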
ELG1 genotoxic: genotoxicity induction in ELG1-luciferase HEK293T cells. Potency, µM (titrated, usually from 46 µM), inactives show at the highest dose activity change, positive = activation, hits mostly activators. actives 1.3% (n = 330,000). AID 504466. HEK293T ELG1-luciferase reporter, luminescence, 16 h; further: % of control where 0% means no effect; nearly all actives have a fitted effect of over 60% in size
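Step 1: seed 2,000 HEK293T ELG1-luciferase cells per well. Step 2: add compound or DMSO, incubate 16 hr at 37 °C. Step 3: ONE-Glo, 30 min at room temperature, read luminescence.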
NPC1 prom act: NPC1 promoter activation | Huh7 NPC1 promoter luciferase reporter, 24 h | Potency, µM (top dose mostly 9.22 µM), inactives show top-dose activation, most hits filed as activators | actives 2.4% (n = 320,000) | AID 485313; further: % of control where 0% means no effect; nearly all actives have a fitted effect of over 60% in size
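Luminescence from an NPC1 promoter-driven luciferase reporter in stably transfected Huh7 cells was measured after 24 h compound treatment at 37 °C, followed by 10 min ambient incubation with luciferase detection reagent.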
Active calls of the source: *; ? = inconclusive; · = no result shown; [ ] = another dose, or the depositor's remark. An excerpt weighted towards active compounds, which were near 7.5% of everything screened. The call rests on the fitted dose curve; in most records, active means well fitted curve in the direction sought with a large enough effect; inconclusive means small, poorly fitted or top-dose-only effect, or another doubt; inactive means no such curve, though single readings can be large; an effect the other way counts as inactive or inconclusive. Potency means the concentration at half of the fitted maximal effect.

SMILES	Rab9 prom act	FLuc counter	SMN2 splice up	KinaseGlo FLuc	ELG1 genotoxic	NPC1 prom act
CC1=Nc2ccccc2/C1=C/c1c(O)[nH]c(=O)[nH]c1=O	4%	-2%	·	·	-1%	2%
Cc1cc(C=C2C(=O)NC(=S)NC2=O)c(C)n1C1CCCC1	0%	1.5µM*	7%	?	21µM*	0%
CCOc1ccc2nc(NC(=O)c3cccn(Cc4ccc(C)cc4)c3=O)sc2c1	·	-6%	·	·	·	·
Cc1ccc(Cn2cccc(C(=O)Nc3ccc4c(c3)OCO4)c2=O)cc1	·	-17%	·	·	·	·
O=C(Oc1ccc2ccccc2c1)c1ccco1	5%	12µM*	-2%	-9%	3%	-2%
Cc1ccc(NC(=O)N(Cc2ccc3c(c2)OCO3)C2CCN(Cc3ccccc3)CC2)cc1C	·	-6%	·	·	·	·
C=CC=O	·	·	-2%	·	·	·
Cc1ccc(-n2c(C)cc(/C=C3/C(=O)NC(=O)N(Cc4ccco4)C3=O)c2C)cc1	-1%	19µM*	-19%	-1%	1%	0%
C/C(=N\NC(=O)c1ccccc1O)c1c(O)n(Cc2ccccc2)c(=O)[nH]c1=O	-3%	11µM*	·	·	4%	-3%
CC(=O)Nc1ccccc1C(=O)OCC(=O)c1ccc2ccccc2c1	·	12µM*	·	-1%	-11%	26%
CN(C)c1ccc2c(c1)N=C(c1ccco1)OP2(=S)N1CCOCC1 (stereo unspecified)	26%	15µM*	18%	-7%	?	5%
CC(C)(C)c1ccc(C(=O)C2CCCN(Cc3ccon3)C2)cc1 (stereo unspecified)	?	17µM*	·	·	15%	?
O=C(c1ccccc1)[C@H]1[C@H](c2ccccc2[N+](=O)[O-])N1C1CCCCC1 (stereo partly specified)	·	·	1%[9.22 µM]	-3%[7.66 µM]	·	·
c1ccc(N=Nc2ccccc2)cc1	·	·	4%	-4%	·	·
CCOC(=O)c1ccccc1N	·	·	-7%	·	0%	·
Cc1cc(C=C2C(=O)NC(=O)NC2=O)c(C)n1-c1cccnc1	0%	?	·	·	3%	2%
Cc1cccc(N=Nc2ccc(N(C)C)cc2)c1	1.3µM*	0.67µM*	·	·	4.6µM*	0.63µM*
COc1ccc(-c2nc(NC(=O)Cn3c(=O)oc4ccccc43)sc2C)cc1	2%	1%	-33%	2%	-9%	2%
c1ccc(-c2nc(N3CCOCC3)s[n+]2-c2ccccc2)cc1	-1%	7.6µM*	12%	-2%	13%	2%
O=C(Nc1ccccc1)c1cccn(Cc2ccccc2)c1=O	4µM*	24µM*	-46%	1%	?	16%
O=C(CSc1nnc(NC(=O)c2ccccc2[N+](=O)[O-])s1)NCc1ccco1	19%	13µM*	·	·	13%	2%
Cc1cc(/C=C2\C(=O)NC(=O)N(Cc3ccco3)C2=O)c(C)n1-c1ccc(C(=O)O)cc1	4%	-2%	·	·	5%	-3%
O=C(CN1CCCC1=O)Nc1ccccc1	-3%	2%	7%	4%	3%	-1%
CCc1ccc(-c2nn(Cc3ccccc3)cc2C=O)cc1	1µM*	6.7µM*	14µM*	-1%	?	2.5µM*
CCOc1ccc(OC(=O)c2ccc3c(=O)n4c(nc3c2)CCC4)cc1	-3%	12µM*	·	·	-4%	-1%
O=C(NCC(c1cccnc1)N1CCOCC1)Oc1ccccc1 (stereo unspecified)	?	15µM*	14µM*	-1%	?	20%
Nc1c2c(nc3sc4c(c13)CCCC4)CCCCC2	2.2µM*	1.9µM*	8.9µM*	-13%	14%	2.8µM*
